Experimental data as given in PubChem BioAssay AID1159580 (chemical genetic matrix, 2015).
The whole screen tested about 5,500 compounds, of which about 2,000 (36%) were called active. Inconclusive results (about 18%) are left out. Cut-off read from the data, not from the text of the source: active = normalized growth mostly below about 0.91 (no sharp cut-off); inconclusive = no clear call, values can overlap the other calls; inactive = mostly above about 0.92. Some of the results follow.

Assay: chemical genetic growth profiling, strain panel (AID 1159580);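 note: tested at 20 µM; growth read once vehicle control cultures reached saturation at 30 °C; 1 = growth at the plate median or of vehicle wells; lower values mean less growth of the strain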
Conditions: growth OD

Measured: normalized growth

CN1CCOC(c2ccccc2)c2ccccc2C1 (configuration not stated)
inactive: S. cerevisiae deletion strains, locus YJR075W, strain HOC1, hits give low values 0.992 | S. cerevisiae deletion strains, locus YKL009W, strain mrt4, hits give low values 0.956 | S. cerevisiae deletion strains, locus YKL068W, hits give low values 1.01 | S. cerevisiae deletion strains, locus YKL085W, strain MDH1 (second series), hits give low values 0.996 | S. cerevisiae deletion strains, locus YKL085W, strain MDH1, hits give low values 0.996 | S. cerevisiae deletion strains, locus YKL160W, strain elf1, hits give low values 0.993 | S. cerevisiae deletion strains, locus YKL190W, strain CNB1, hits give low values 1 | S. cerevisiae deletion strains, locus YKR001C, strain vps1, hits give low values 1.03 | S. cerevisiae deletion strains, locus YKR026C, strain gcn3, hits give low values 0.978 | S. cerevisiae deletion strains, locus YKR091W, strain srl3, hits give low values 0.984 | S. cerevisiae deletion strains, locus YLL001W, strain dnm1, hits give low values 0.976 | S. cerevisiae deletion strains, locus YLL026W, hits give low values 0.99 | S. cerevisiae deletion strains, locus YLL041C, strain sdh2, hits give low values 0.983 | S. cerevisiae deletion strains, locus YLR027C, strain aat2, hits give low values 1 | S. cerevisiae deletion strains, locus YLR039C, strain RIC1, hits give low values 1.01 | S. cerevisiae deletion strains, locus YLR058C, strain SHM2, hits give low values 1 | S. cerevisiae deletion strains, locus YLR102C, strain apc9, hits give low values 1.02 | S. cerevisiae deletion strains, locus YLR113W, strain HOG1, hits give low values 0.997 | S. cerevisiae deletion strains, locus YLR221C, strain rsa3, hits give low values 0.983 | S. cerevisiae deletion strains, locus YLR258W, strain gsy2, hits give low values 0.948 | S. cerevisiae deletion strains, locus YLR262C, strain YPT6 (second series), hits give low values 0.955 | S. cerevisiae deletion strains, locus YLR262C, strain YPT6, hits give low values 1.02 | S. cerevisiae deletion strains, locus YLR268W, strain sec22, hits give low values 1.07 | S. cerevisiae deletion strains, locus YLR320W, strain mms22, hits give low values 0.975 | S. cerevisiae deletion strains, locus YLR330W, strain CHS5, hits give low values 1.01 | S. cerevisiae deletion strains, locus YLR342W, strain FKS1 (second series), hits give low values 1.01 | S. cerevisiae deletion strains, locus YLR342W, strain FKS1, hits give low values 0.982 | S. cerevisiae deletion strains, locus YLR357W, strain rsc2, hits give low values 0.954 | S. cerevisiae deletion strains, locus YLR370C, strain arc18, hits give low values 0.982 | S. cerevisiae deletion strains, locus YLR371W, strain rom2, hits give low values 1.04 | S. cerevisiae deletion strains, locus YLR384C, strain iki3, hits give low values 0.979 | S. cerevisiae deletion strains, locus YLR418C, strain cdc73, hits give low values 1.05 | S. cerevisiae deletion strains, locus YML016C, strain PPZ1, hits give low values 0.999 | S. cerevisiae deletion strains, locus YML032C, strain rad52, hits give low values 1.03 | S. cerevisiae deletion strains, locus YML120C, strain ndi1, hits give low values 0.995 | S. cerevisiae deletion strains, locus YML124C, strain tub3, hits give low values 1.02 | S. cerevisiae deletion strains, locus YMR058W, strain fet3, hits give low values 1.01 | S. cerevisiae deletion strains, locus YMR078C, strain ctf18, hits give low values 1.01 | S. cerevisiae deletion strains, locus YMR125W, strain sto1, hits give low values 0.967 | S. cerevisiae deletion strains, locus YMR129W, hits give low values 0.999 | S. cerevisiae deletion strains, locus YMR205C, strain PFK2, hits give low values 0.966 | S. cerevisiae deletion strains, locus YMR223W, strain ubp8, hits give low values 1.01 | S. cerevisiae deletion strains, locus YMR231W, strain pep5, hits give low values 0.973 | S. cerevisiae deletion strains, locus YMR263W, strain SAP30, hits give low values 1.02 | S. cerevisiae deletion strains, locus YMR307W, strain GAS1, hits give low values 1.15 | S. cerevisiae deletion strains, locus YNL067W, strain RPL9B, hits give low values 1.02 | S. cerevisiae deletion strains, locus YNL071W, strain lat1, hits give low values 0.951 | S. cerevisiae deletion strains, locus YNL128W, strain TEP1, hits give low values 1.01 | S. cerevisiae deletion strains, locus YNL153C, strain GIM3, hits give low values 1.02 | S. cerevisiae deletion strains, locus YNL183C, strain NPR1, hits give low values 0.945 | S. cerevisiae deletion strains, locus YNL209W, strain ssb2, hits give low values 0.981 | S. cerevisiae deletion strains, locus YNL233W, strain BNI4, hits give low values 1.01 | S. cerevisiae deletion strains, locus YNL248C, strain rpa49, hits give low values 0.954 | S. cerevisiae deletion strains, locus YNL250W, strain rad50, hits give low values 1.01 | S. cerevisiae deletion strains, locus YNL271C, strain bni1, hits give low values 1.02 | S. cerevisiae deletion strains, locus YNL298W, strain CLA4, hits give low values 1.01 | S. cerevisiae deletion strains, locus YNL307C, strain MCK1, hits give low values 1.02 | S. cerevisiae deletion strains, locus YNL322C, strain KRE1 (second series), hits give low values 0.958 | S. cerevisiae deletion strains, locus YNL322C, strain KRE1, hits give low values 0.941 | S. cerevisiae deletion strains, locus YNR049C, strain mso1, hits give low values 0.968 | S. cerevisiae deletion strains, locus YNR052C, strain pop2, hits give low values 1.03 | S. cerevisiae deletion strains, locus YOL006C, strain TOP1, hits give low values 1.07 | S. cerevisiae deletion strains, locus YOL012C, strain htz1 1.34 | S. cerevisiae deletion strains, locus YOL147C, strain pex11, hits give low values 1.01 | S. cerevisiae deletion strains, locus YOR001W, strain rrp6, hits give low values 0.99 | S. cerevisiae deletion strains, locus YOR061W, strain CKA2, hits give low values 1.01 | S. cerevisiae deletion strains, locus YOR069W, strain VPS5, hits give low values 1 | S. cerevisiae deletion strains, locus YOR070C, strain gyp1, hits give low values 0.981 | S. cerevisiae deletion strains, locus YOR080W, strain dia2, hits give low values 0.989 | S. cerevisiae deletion strains, locus YOR083W, strain WHI5, hits give low values 0.971 | S. cerevisiae deletion strains, locus YOR106W, strain vam3, hits give low values 0.963 | S. cerevisiae deletion strains, locus YOR136W, strain idh2, hits give low values 1.01 | S. cerevisiae deletion strains, locus YOR144C, strain elg1, hits give low values 1.02 | S. cerevisiae deletion strains, locus YOR184W, strain ser1, hits give low values 1.02 | S. cerevisiae deletion strains, locus YOR231W, strain MKK1, hits give low values 0.995 | S. cerevisiae deletion strains, locus YOR265W, strain rbl2, hits give low values 0.985 | S. cerevisiae deletion strains, locus YOR270C, strain vph1, hits give low values 0.917 | S. cerevisiae deletion strains, locus YOR290C, strain snf2, hits give low values 0.966 | S. cerevisiae deletion strains, locus YOR316C, strain cot1, hits give low values 1.02 | S. cerevisiae deletion strains, locus YPL051W, strain arl3, hits give low values 0.995 | S. cerevisiae deletion strains, locus YPL055C, strain LGE1, hits give low values 1 | S. cerevisiae deletion strains, locus YPL078C, strain atp4, hits give low values 0.979 | S. cerevisiae deletion strains, locus YPL106C, strain sse1, hits give low values 0.921 | S. cerevisiae deletion strains, locus YPL240C, strain hsp82, hits give low values 0.969 | S. cerevisiae deletion strains, locus YPL241C, strain CIN2, hits give low values 1.01 | S. cerevisiae deletion strains, locus YPL256C, strain CLN2, hits give low values 0.997 | S. cerevisiae deletion strains, locus YPR119W, strain clb2, hits give low values 1.01 | S. cerevisiae deletion strains, locus YPR141C, strain kar3, hits give low values 1.01 | S. cerevisiae deletion strains, locus YPR163C, strain tif3, hits give low values 1.03 | S. cerevisiae deletion strains, locus YPR167C, strain met16, hits give low values 1.02 | S. cerevisiae deletion strains, strain wtn01, hits give low values 1.02 | S. cerevisiae strains, strain wild type, hits give low values 1.01
